Data taken from PubChem BioAssay AID1159580 (chemical genetic matrix, 2015).
About 2,000 (36%) of roughly 5,500 compounds were called active. Not shown: some 18% with an inconclusive outcome. Cut-off read from the data, not from the text of the source: active = normalized growth mostly below about 0.91 (no sharp cut-off); inconclusive = no clear call, values can overlap the other calls; inactive = mostly above about 0.92. This is one part of the list.

Assay: chemical genetic growth profiling, strain panel (AID 1159580);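 note: tested at 20 µM; growth read once vehicle control cultures reached saturation at 30 °C; 1 = growth at the plate median or of vehicle wells; lower values mean less growth of the strain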
Conditions: growth OD

Measured: normalized growth

CC(CCC(=O)O)[C@H]1CCC2C3CC[C@@H]4CCCC[C@]4(C)C3CC[C@@]21C (some centres undefined)
inactive: S. cerevisiae deletion strains, locus YJR043C, strain POL32, active compounds read low 1.02 | S. cerevisiae deletion strains, locus YJR066W, strain TOR1, active compounds read low 1.06 | S. cerevisiae deletion strains, locus YJR075W, strain HOC1, active compounds read low 0.999 | S. cerevisiae deletion strains, locus YKL009W, strain mrt4, active compounds read low 0.95 | S. cerevisiae deletion strains, locus YKL068W, active compounds read low 0.989 | S. cerevisiae deletion strains, locus YKL085W, strain MDH1 (second series), active compounds read low 0.986 | S. cerevisiae deletion strains, locus YKL085W, strain MDH1, active compounds read low 0.986 | S. cerevisiae deletion strains, locus YKL160W, strain elf1, active compounds read low 1.02 | S. cerevisiae deletion strains, locus YKL190W, strain CNB1, active compounds read low 0.998 | S. cerevisiae deletion strains, locus YKR001C, strain vps1, active compounds read low 0.998 | S. cerevisiae deletion strains, locus YKR026C, strain gcn3, active compounds read low 1.01 | S. cerevisiae deletion strains, locus YKR091W, strain srl3, active compounds read low 1 | S. cerevisiae deletion strains, locus YLL001W, strain dnm1, active compounds read low 1.01 | S. cerevisiae deletion strains, locus YLL026W, active compounds read low 0.988 | S. cerevisiae deletion strains, locus YLL041C, strain sdh2, active compounds read low 1 | S. cerevisiae deletion strains, locus YLR027C, strain aat2, active compounds read low 0.995 | S. cerevisiae deletion strains, locus YLR039C, strain RIC1, active compounds read low 1.05 | S. cerevisiae deletion strains, locus YLR058C, strain SHM2, active compounds read low 0.999 | S. cerevisiae deletion strains, locus YLR102C, strain apc9, active compounds read low 0.984 | S. cerevisiae deletion strains, locus YLR113W, strain HOG1, active compounds read low 0.977 | S. cerevisiae deletion strains, locus YLR221C, strain rsa3, active compounds read low 1.02 | S. cerevisiae deletion strains, locus YLR258W, strain gsy2, active compounds read low 1 | S. cerevisiae deletion strains, locus YLR262C, strain YPT6 (second series), active compounds read low 1.05 | S. cerevisiae deletion strains, locus YLR262C, strain YPT6, active compounds read low 1.1 | S. cerevisiae deletion strains, locus YLR268W, strain sec22, active compounds read low 0.979 | S. cerevisiae deletion strains, locus YLR320W, strain mms22, active compounds read low 1.05 | S. cerevisiae deletion strains, locus YLR330W, strain CHS5, active compounds read low 0.999 | S. cerevisiae deletion strains, locus YLR342W, strain FKS1 (second series), active compounds read low 0.956 | S. cerevisiae deletion strains, locus YLR342W, strain FKS1, active compounds read low 1.04 | S. cerevisiae deletion strains, locus YLR357W, strain rsc2, active compounds read low 0.997 | S. cerevisiae deletion strains, locus YLR370C, strain arc18, active compounds read low 1.01 | S. cerevisiae deletion strains, locus YLR371W, strain rom2, active compounds read low 0.986 | S. cerevisiae deletion strains, locus YLR384C, strain iki3, active compounds read low 1 | S. cerevisiae deletion strains, locus YLR418C, strain cdc73, active compounds read low 0.975 | S. cerevisiae deletion strains, locus YML016C, strain PPZ1, active compounds read low 1 | S. cerevisiae deletion strains, locus YML032C, strain rad52, active compounds read low 0.992 | S. cerevisiae deletion strains, locus YML120C, strain ndi1, active compounds read low 1.01 | S. cerevisiae deletion strains, locus YML124C, strain tub3, active compounds read low 0.988 | S. cerevisiae deletion strains, locus YMR058W, strain fet3, active compounds read low 1.01 | S. cerevisiae deletion strains, locus YMR078C, strain ctf18, active compounds read low 1 | S. cerevisiae deletion strains, locus YMR125W, strain sto1, active compounds read low 1.02 | S. cerevisiae deletion strains, locus YMR129W, active compounds read low 1 | S. cerevisiae deletion strains, locus YMR205C, strain PFK2, active compounds read low 1.03 | S. cerevisiae deletion strains, locus YMR223W, strain ubp8, active compounds read low 0.994 | S. cerevisiae deletion strains, locus YMR231W, strain pep5, active compounds read low 0.998 | S. cerevisiae deletion strains, locus YMR307W, strain GAS1, active compounds read low 0.985 | S. cerevisiae deletion strains, locus YNL067W, strain RPL9B, active compounds read low 1.02 | S. cerevisiae deletion strains, locus YNL071W, strain lat1, active compounds read low 1.01 | S. cerevisiae deletion strains, locus YNL209W, strain ssb2, active compounds read low 1.02 | S. cerevisiae deletion strains, locus YNL233W, strain BNI4, active compounds read low 1.01 | S. cerevisiae deletion strains, locus YNL248C, strain rpa49, active compounds read low 1.01 | S. cerevisiae deletion strains, locus YNL250W, strain rad50, active compounds read low 0.982 | S. cerevisiae deletion strains, locus YNL271C, strain bni1, active compounds read low 0.986 | S. cerevisiae deletion strains, locus YNL298W, strain CLA4, active compounds read low 0.981 | S. cerevisiae deletion strains, locus YNL307C, strain MCK1, active compounds read low 0.987 | S. cerevisiae deletion strains, locus YNL322C, strain KRE1 (second series), active compounds read low 1.01 | S. cerevisiae deletion strains, locus YNL322C, strain KRE1, active compounds read low 0.997 | S. cerevisiae deletion strains, locus YNR049C, strain mso1, active compounds read low 0.998 | S. cerevisiae deletion strains, locus YNR052C, strain pop2, active compounds read low 0.985 | S. cerevisiae deletion strains, locus YOL012C, strain htz1 1.54 | S. cerevisiae deletion strains, locus YOL147C, strain pex11, active compounds read low 0.993 | S. cerevisiae deletion strains, locus YOR001W, strain rrp6, active compounds read low 1.02 | S. cerevisiae deletion strains, locus YOR061W, strain CKA2, active compounds read low 0.99 | S. cerevisiae deletion strains, locus YOR069W, strain VPS5, active compounds read low 0.993 | S. cerevisiae deletion strains, locus YOR070C, strain gyp1, active compounds read low 0.994 | S. cerevisiae deletion strains, locus YOR080W, strain dia2, active compounds read low 0.998 | S. cerevisiae deletion strains, locus YOR083W, strain WHI5, active compounds read low 1.02 | S. cerevisiae deletion strains, locus YOR106W, strain vam3, active compounds read low 1.02 | S. cerevisiae deletion strains, locus YOR136W, strain idh2, active compounds read low 0.986 | S. cerevisiae deletion strains, locus YOR144C, strain elg1, active compounds read low 0.992 | S. cerevisiae deletion strains, locus YOR184W, strain ser1, active compounds read low 0.992 | S. cerevisiae deletion strains, locus YOR231W, strain MKK1, active compounds read low 0.969 | S. cerevisiae deletion strains, locus YOR265W, strain rbl2, active compounds read low 1 | S. cerevisiae deletion strains, locus YOR270C, strain vph1, active compounds read low 1.01 | S. cerevisiae deletion strains, locus YOR290C, strain snf2, active compounds read low 1.01 | S. cerevisiae deletion strains, locus YOR316C, strain cot1, active compounds read low 0.985 | S. cerevisiae deletion strains, locus YPL051W, strain arl3, active compounds read low 1.01 | S. cerevisiae deletion strains, locus YPL055C, strain LGE1, active compounds read low 0.991 | S. cerevisiae deletion strains, locus YPL078C, strain atp4, active compounds read low 1.01 | S. cerevisiae deletion strains, locus YPL106C, strain sse1, active compounds read low 1.03 | S. cerevisiae deletion strains, locus YPL240C, strain hsp82, active compounds read low 0.998 | S. cerevisiae deletion strains, locus YPL256C, strain CLN2, active compounds read low 0.94 | S. cerevisiae deletion strains, locus YPR119W, strain clb2, active compounds read low 0.993 | S. cerevisiae deletion strains, locus YPR141C, strain kar3, active compounds read low 0.986 | S. cerevisiae deletion strains, locus YPR163C, strain tif3, active compounds read low 1.01 | S. cerevisiae deletion strains, locus YPR167C, strain met16, active compounds read low 0.971 | S. cerevisiae deletion strains, strain wtn01, active compounds read low 0.965 | S. cerevisiae strains, strain wild type, active compounds read low 0.995
active: S. cerevisiae deletion strains, locus YNL183C, strain NPR1, active compounds read low 1.11 [resistant]
